Values quoted from earlier work in PubChem BioAssay AID977608.
In all, about 4,300 compounds went through this assay and about 4,300 (100%) were called active. No cut-off is given here; in the data, nearly all actives have IC50 up to about 1400 µM. So high a share suggests a set chosen from earlier hits. The list shows a part of the results. Square brackets hold non-standard residues; d marks the D form. Peptide text beside a SMILES is read from it. * marks the point of attachment. 3Pal = N[C@@H](Cc1cccnc1)C(=O)O; hLeu = CC(C)CC[C@H](N)C(=O)O; β3hL = CC(C)C[C@H](N)CC(=O)O; X1 = CC(=O)[C@H](CC(=O)O)N*

Assay: protein-ligand inhibition affinities from structures – PDB-derived complexes (AID 977608)

## O=C(Nc1nc2ccccc2s1)c1cccc2c1CN(c1nc(C(=O)O)c(CCCOc3ccc(-n4ncc5cncnc54)cc3)s1)CC2
Literature IC50, protein: Bcl-2-like protein 1 Bcl-xL, PDB entry 4tuh
  IC50: 100000 nM (active)

## Cc1c(-c2c([C@H](OC(C)(C)C)C(=O)O)n(C)c(=O)c3ccccc23)cc(F)c2c1CCCO2
Literature IC50, protein: HIV-1 Integrase HIV-1 IN, PDB entry 4ojr
  IC50: 38 nM (active)

## CCc1sc(-c2ccc(OC)c(OCCF)c2)nc1CSc1nc(N)cc(N)n1
Literature IC50, protein: Deoxycytidine kinase, Human dCK C4S-S74E mutant, PDB entry 4jlm
  IC50: 22.7 nM (active)

## Cc1ccc(CN(C)c2cc(C)nc3ncnn23)cc1
Literature IC50, protein: Bromodomain-containing protein 4, PDB entry 4men
  IC50: 125000 nM (active)

## C[N+](C)(C)CCCC(=O)O
Literature IC50, protein: human gamma-butyrobetaine hydroxylase, PDB entry 4c5w
  IC50: 3300 nM (active)

## COc1cc(Nc2nccc(Nc3ccc4c(C)[nH]nc4c3)n2)cc(OC)c1OC
Literature IC50, protein: Bromodomain-containing protein 4 BRD4-1, PDB entry 4o78
  IC50: 4600 nM (active)

## COc1cc(NC(=O)c2cccc3cccnc23)c(OC)cc1Cl
Literature IC50, protein: 3-OXOACYL-[ACYL-CARRIER-PROTEIN] REDUCTASE FABG, PDB entry 4bo1
  IC50: 50 nM (active)

## [N-]=[N+]=N[C@H]1C[C@@H](C(=O)N2CCC[C@H]2C=N)N(C(=O)CCCc2ccccc2)C1
Literature IC50, protein: PROLYL ENDOPEPTIDASE, PDB entry 4bcb
  IC50: 3 nM (active)

## CC(C)(C)OC(=O)NCc1cn([C@H]2C[C@@H](C(=O)N3CCC[C@H]3C=N)N(C(=O)CCCc3ccccc3)C2)nn1
Literature IC50, protein: PROLYL ENDOPEPTIDASE, PDB entry 4bcc
  IC50: 9 nM (active)

## Cc1c(O)cccc1C(=O)N[C@H](C(=O)N[C@@H](CO)C(=O)N[C@H](CCS(C)(=O)=O)Cc1ccc(CN)cc1)C(C)C
Literature IC50, protein: yeast 20S proteasomes, PDB entry 4int
  IC50: 1600 nM (active)

## CC(C)C[C@H](NC(=O)[C@@H](Cc1ccc(CN)cc1)NC(=O)[C@H](Cc1ccccc1)N=[N+]=[N-])C(=O)N[C@H](CCS(C)(=O)=O)Cc1ccc(CN)cc1
Literature IC50, protein: yeast 20S proteasomes, PDB entry 4inu
  IC50: 0.55 nM (active)

## NC(=O)[C@H](CCCCNC(=O)[C@@H](Cc1ccc(C(=O)c2ccccc2)cc1)NC(=O)CCC1CCCCC1)NC(=O)/C=C/C(=O)O
Literature IC50, protein: Cysteine-free Human Insulin Degrading Enzyme, PDB entry 4lte
  IC50: 60 nM (active)

## COc1ccc(C(O)c2sc(Nc3ccc(S(N)(=O)=O)cc3)nc2N)cc1 (centres undefined)
Literature IC50, protein: Cyclin-dependent kinase 2, PDB entry 3s1h
  IC50: 17000 nM (active)

## COc1cccc(C(O)c2sc(Nc3ccc(S(N)(=O)=O)cc3)nc2N)c1 (centres undefined)
Literature IC50, protein: Cyclin-dependent kinase 2, PDB entry 3ral
  IC50: 100 nM (active)

## COc1cccc(C(O)c2sc(Nc3ccccc3)nc2N)c1 (centres undefined)
Literature IC50, protein: Cyclin-dependent kinase 2, PDB entry 3qts
  IC50: 3100 nM (active)

## Nc1nc(Nc2ccc(S(N)(=O)=O)cc2)sc1C(O)c1ccccc1 (centres undefined)
Literature IC50, protein: Cyclin-dependent kinase 2, PDB entry 3rak
  IC50: 130 nM (active)

## Nc1nc(Nc2ccc(S(N)(=O)=O)cc2)sc1C(O)c1cccc([N+](=O)[O-])c1 (centres undefined)
Literature IC50, protein: Cyclin-dependent kinase 2, PDB entry 3qtx
  IC50: 70 nM (active)

## COc1ccc(Nc2nc(-c3cccc(C(=O)Nc4ccc(C(=O)O)cc4)c3)c[n+]3cc[nH]c23)cc1OC
Literature IC50, protein: Tyrosine-protein kinase SYK, PDB entry 4pv0
  IC50: 0.85 nM (active)

## COc1ccc(Cc2nn3c([C@@H](CCCc4ccccc4)[C@@H](C)O)nc(C)c3c(=O)[nH]2)cc1OC
Literature IC50, protein: cGMP-dependent 3',5'-cyclic phosphodiesterase, PDB entry 4htx
  IC50: 4.7 nM (active)

## CC(=O)N[C@@H](Cc1cccnc1)C(=O)N[C@@H](CC(=O)O)C(=O)N[C@H](CC(=O)N[C@@H](CCC(C)C)C(=O)N[C@@H](CC(=O)O)C(C)=O)CC(C)C (Ac-[3Pal]D[β3hL][hLeu]-X1)
Literature IC50, protein: Caspase-3, PDB entry 4jje
  IC50: 23 nM (active)
Literature IC50, protein: Caspase-7, PDB entry 4jj8
  IC50: 730 nM (active)
Literature IC50, protein: Caspase-8, PDB entry 4jj7
  IC50: 400 nM (active)

## CCOc1cc(C(C)(C)C)ccc1C1=N[C@@](C)(c2ccc(Cl)cc2)[C@@](C)(c2ccc(Cl)cc2)N1C(=O)N1CCN(CCCS(C)(=O)=O)CC1
Literature IC50, protein: E3 ubiquitin-protein ligase Mdm2 (I50L, P92H, L95I mutation), PDB entry 4ipf
  IC50: 18 nM (active)

## CCC(C)(C)NC(=O)[C@@H](c1cccn1C)N(C(=O)Cn1nnc2ccccc21)c1ccc(NC(C)=O)cc1
Literature IC50, protein: 3C-like proteinase, PDB entry 4mds
  IC50: 6200 nM (active)

## N#CNC(NCc1ccc(S(=O)(=O)c2cccc(OC(F)(F)F)c2)cc1)Nc1ccncc1 (centres undefined)
Literature IC50, protein: Nicotinamide phosphoribosyltransferase, PDB entry 4lts
  IC50: 4.4 nM (active)

## COc1cccc(-c2cc(C(F)(F)F)[nH]n2)c1
Literature IC50, protein: Phenylalanine--tRNA ligase, PDB entry 4p75
  IC50: 80000 nM (active)

## CCC(=O)O[C@@H]1CC[C@@]2(C)[C@H](CC[C@@H]3[C@@H]2CC[C@]2(C)[C@@H]([C@H](C)CCC(=O)O)CC[C@@H]32)C1
Literature IC50, protein: vitamin D3 receptor ligand binding domain, PDB entry 3w5t
  IC50: 30000 nM (active)

## CC1C=CC(C(=O)Nc2ccc(Oc3cc4cnn(C)c4cc3-c3cn[nH]c3)c(F)c2)C(=O)N1c1ccc(F)cc1 (centres undefined)
Literature IC50, protein: Hepatocyte growth factor receptor, PDB entry 4eev
  IC50: 4.7 nM (active)

## CC1=C(C(=O)N[C@H](C)C(=O)N[C@@H](Cc2c[nH]c3ccccc23)C(=O)N[C@@H](Cc2ccccc2)[C@@H](O)[C@H](C)CO)Cc2ccccc21
Literature IC50, protein: yCP, PDB entry 4qlt
  IC50: 2.5 nM (active)

## CC1=C(C(=O)N[C@H](C)C(=O)N[C@@H](Cc2c[nH]c3ccccc23)C(=O)N[C@@H](CC2CCCCC2)[C@@H](O)[C@H](C)CO)Cc2ccccc21
Literature IC50, protein: yCP, PDB entry 4qlu
  IC50: 8.3 nM (active)

## OC(Cc1cnc2ccccn12)([P+](O)(O)O)[P+](O)(O)O
Literature IC50, protein: human FARNESYL PYROPHOSPHATE SYNTHETASE, PDB entry 2vf6
  IC50: 3 nM (active)

## CCC(=O)Nc1ccc(OC)c(Nc2ncc(Cl)c(-c3c[nH]c4ccccc34)n2)c1
Literature IC50, protein: Epidermal growth factor receptor, PDB entry 4li5
  IC50: 550 nM (active)

## COc1ccc2c(c1OC)CN(C)c1c-2ccc2cc3c(cc12)OCO3
Literature IC50, protein: Chitinase A(W275G mutant), PDB entry 3as1
  IC50: 95000 nM (active)

## c1ccc(-c2nc(-n3cnnc3)c3ccccc3n2)cc1
Literature IC50, protein: 3-OXOACYL-[ACYL-CARRIER-PROTEIN] REDUCTASE FABG, PDB entry 4bnu
  IC50: 20 nM (active)

## Ac-NSNAIKN-NH2
Literature IC50, protein: Low-density lipoprotein receptor-related protein 6, PDB entry 3soq
  IC50: 27000 nM (active)

## CC[C@H](C)[C@H](NC(=O)[C@H](CCC(=O)O)NC(=O)[C@H](C)NC(C)=O)C(=O)N[C@H](CO)CCCCN
Literature IC50, protein: Streptopain, PDB entry 4d8i
  IC50: 205 nM (active)

## CCNC(=O)c1ccc(C(=O)NCCC2CCN(c3ncnc4cc(C(N)=O)sc34)CC2)s1
Literature IC50, protein: NAD-dependent protein deacetylase sirtuin-3, mitochondrial, PDB entry 4jsr
  IC50: 4 nM (active)

## Nc1nc(NC2CCCCC2)sc1C(O)c1ccc2ccccc2c1 (centres undefined)
Literature IC50, protein: Cyclin-dependent kinase 2, PDB entry 3rah
  IC50: 12 nM (active)

## Nc1nc(NC2CCCCC2)sc1C(O)c1cccc([N+](=O)[O-])c1 (centres undefined)
Literature IC50, protein: Cyclin-dependent kinase 2, PDB entry 3r9n
  IC50: 1400 nM (active)
